In PubChem BioAssay:

Legend:
PEG-3 [1] = target: PEG-3 (UniProt Q6IN02); experiment: inhibition of PEG-3 promoter-driven reporter – cell-based, HeLa, luciferase, CREF/GAPDH counter-screen panel, dose response (AID 624167); settings: CREF/GAPDH counter-screens; HeLa PEG-Prom luciferase reporter, overnight, run 1, dose range 1, at 100 µM (top of the series) unless noted
PEG-3 [2] = target: PEG-3 (UniProt Q6IN02); experiment: as above; settings: CREF/GAPDH counter-screens; HeLa PEG-Prom luciferase reporter, overnight, run 2, dose range 1, at 100 µM (top of the series) unless noted

Chain of PEG-3 (Q6IN02 whole entry, looked up): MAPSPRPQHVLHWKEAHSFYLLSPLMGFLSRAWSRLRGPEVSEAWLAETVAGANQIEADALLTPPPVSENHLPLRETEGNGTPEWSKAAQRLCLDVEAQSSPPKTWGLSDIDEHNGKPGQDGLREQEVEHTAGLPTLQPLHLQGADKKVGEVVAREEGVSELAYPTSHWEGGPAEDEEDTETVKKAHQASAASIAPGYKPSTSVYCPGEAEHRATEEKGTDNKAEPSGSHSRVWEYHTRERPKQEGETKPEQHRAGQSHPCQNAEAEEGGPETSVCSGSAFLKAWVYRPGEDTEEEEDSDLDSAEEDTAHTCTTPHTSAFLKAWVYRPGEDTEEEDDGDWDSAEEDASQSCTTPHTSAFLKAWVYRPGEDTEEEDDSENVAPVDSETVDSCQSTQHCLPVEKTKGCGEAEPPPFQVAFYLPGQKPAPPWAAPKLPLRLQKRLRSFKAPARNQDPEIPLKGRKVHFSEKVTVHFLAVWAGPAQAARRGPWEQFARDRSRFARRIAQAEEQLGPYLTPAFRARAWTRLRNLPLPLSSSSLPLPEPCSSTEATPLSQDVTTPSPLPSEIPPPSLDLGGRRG

Compound	inhibition (PEG-3 [1])	inhibition (PEG-3 [2])
COc1ccc(C2c3c(ncn(CCCN4CCOCC4)c3=N)Oc3ccc4ccccc4c32)cc1OC (stereo unspecified)	102%	100%
Cc1c(C(=O)N2CCN(c3ccc(F)cc3)CC2)sc2ncnc(N3CCN(c4ccccn4)CC3)c12	67.2%	77.6%
Cc1ccc(C(=O)N/C(=C\c2ccc(-c3cccc([N+](=O)[O-])c3)o2)C(=O)NCCCN(C)C)cc1	102%	98.8%
COc1ccc(-n2cc(CNC3CCN(C)CC3)c(-c3cccc(F)c3)n2)cc1	100%	101%
CCCN(CC(=O)Nc1cc(Cl)cc(Cl)c1)CC(=O)Nc1ccc(F)c(F)c1F	101%	99%
O=C1NC(Cc2ccc(O)cc2)c2nc3ccc(F)cc3c(=O)n2-c2cc3ccccc3cc21 (stereo unspecified)	100%	95.8%
Cc1c(CCOC(=O)C23CC4CC(CC(C)(C4)C2)C3)sc[n+]1CC(=O)c1ccccc1	99.3%	97.8%
CC(C)n1cc(CN2CCC(C(=O)Nc3cccc(-c4cccc(Cl)c4)c3)CC2)cn1	99.3%	101%
Cc1cc(C)c2ccc(N)nc2c1O	70.1% [run 1, dose range 1, at 50 µM]	67.1% [run 2, dose range 1, at 50 µM]
NC(c1csc(Nc2nccc(C(F)(F)F)n2)n1)C1CCCCC1 (stereo unspecified)	98.2%	99.1%
CCOC(=O)CN(C(=O)CSc1nnc2c(n1)[nH]c1ccc(F)cc12)c1ccccc1	99.9%	99.2%
CCc1nc(Sc2nnnn2-c2ccccc2)c2c3c(sc2n1)CCCC3	68.7%	91.8%
O=C(Nc1ccc(CN2CCCCC2)cc1)Nc1ccc(Br)cc1Cl	99%	101%
COc1ccc(NS(=O)(=O)c2ccc3ccccc3c2)c2ncccc12	57.9%	73.1%
Oc1ccc(C[C@H]2CNCCN2CCc2cc(C(F)(F)F)cc(C(F)(F)F)c2)cc1	97.5%	102%
COc1cccc(NC(=O)CN(C)C(=O)c2cccnc2Nc2cccc(C(F)(F)F)c2)c1	102%	102%
COc1ccc(CN(C)C(=O)C(Cc2ccccc2)NC(=O)c2ccccc2)cc1F (stereo unspecified)	99.1%	98.2%
CC(=O)Nc1ccc(S(=O)(=O)N(Cc2ccco2)Cc2cc3ccccc3[nH]c2=O)cc1	91.7%	71.7%
CC1(Cc2ccc(Cl)c(Cl)c2)C(=O)Nc2ccc(S(=O)(=O)NC3CCCCC3)cc21 (stereo unspecified)	92.8%	95.4%
Cc1c(C(=O)Nc2ccc(S(=O)(=O)N(C)C3CCN(C)CC3)cc2)oc2c(Cl)cccc12	102%	99.1%
O=C(NC1CCCCC1)Sc1ccc(Cl)cc1	102%	101%

Compound	inhibition (PEG-3 [1])	inhibition (PEG-3 [2])
COc1ccccc1NC(=O)Nc1nc(C(N)CCc2ccccc2)cs1 (stereo unspecified)	95.9%	102%
CCCC(=O)NC(c1cccc([N+](=O)[O-])c1)c1ccc2cccnc2c1O (stereo unspecified)	75.7% [run 1, dose range 1, at 50 µM]	98.9%
COc1ccc(-c2cc(C(=O)Nc3ccccc3N3CCOCC3)c3ccccc3n2)cc1OC	2.08%	15%
NC(=O)c1nsc(C(=O)N(c2ccccc2F)C(C(=O)NCc2ccccc2)c2ccc(O)cc2)c1N (stereo unspecified)	98.6%	99.3%
O=C(O)c1ccc(N/N=C/c2ccc(OC(=O)c3ccccc3Cl)cc2)cc1	99.2%	71.9%
CC1CCCCN1C(=O)c1cccc(NC2=C(Cl)C(=O)N(Cc3ccccc3)C2=O)c1 (stereo unspecified)	101%	101%
Cc1ccc(C2(CCNCc3ccc(N(C)C)cc3)CCOC(C(C)C)C2)cc1 (stereo unspecified)	99.6%	101%
O=C(c1ccco1)N1CCN(c2ncnc3c2[nH]c2ccc(Br)cc23)CC1	99.5%	98.2%
Oc1[nH]c2ccc(Br)cc2c1N=NC(=S)Nc1ccc(F)cc1	89.9%	100%
CC(=O)c1cccc(-c2csc3ncnc(Sc4nnnn4C)c23)c1	99.4%	100%
COC(=O)C1=C(C)N(Cc2ccccc2)C(=NCc2cccc(Cl)c2)N[C@H]1c1ccccc1	102%	101%
CCN1CCN(c2ncc(C(=O)Nc3cc(Cl)ccc3OC)c3ccccc23)CC1	100%	98.7%
NC1=NC[C@H](Cc2ccccc2)N1CCc1cc(C(F)(F)F)cc(C(F)(F)F)c1	101%	101%
CC(C)(C)c1ccc(OCCCNCc2ccccc2)cc1	99.8%	98%
CSc1ccc(CN(C)C(=O)C(Cc2ccccc2)NC(=O)c2ccccc2)cc1 (stereo unspecified)	101%	96.7%
CN(C)S(=O)(=O)c1cccc(NC(=O)CSc2nc3c(cc2C#N)C(=O)CC(C)(C)C3)c1	63.2%	60.6%
NC(=O)C1CCN(C2=C(Cl)C(=O)c3ccccc3C2=O)CC1	100%	97.8%
CN(C)c1ccc(/C=N/NC(=O)c2nnn(-c3nonc3N)c2COc2ccc(F)cc2)cc1	2.41%	-13.2%
CCCN1CCc2c(sc(NC(=O)c3ccc(S(=O)(=O)N4CCN(C(=O)OCC)CC4)cc3)c2C(N)=O)C1	78.5%	85.4%
O=C(c1cc(-c2cccs2)nn1-c1ccccc1)N1CCN(S(=O)(=O)c2ccccc2)CC1	-25.3%	27.8%
CN(C)CCCN(C(=O)c1ccc(S(=O)(=O)N(C)Cc2ccccc2)cc1)c1nc2cc3c(cc2s1)OCO3	100%	99.3%

Compound	inhibition (PEG-3 [1])	inhibition (PEG-3 [2])
O=C1C(Cl)=C(Nc2ccc(O)cc2)C(=O)c2ccccc21	102%	101%
O=C1N[C@@H](c2ccccc2)COC(=O)[C@@H](Cc2ccc(F)cc2)CC/C=C/C[C@H]1CC(=O)N(CCO)Cc1ccccc1	95.6%	97.4%
COc1ccc(CC(N)c2csc(NC(=O)Nc3ccccc3C(C)(C)C)n2)cc1 (stereo unspecified)	102%	98.5%
COc1ccccc1CCNC(=O)C1CCN(c2nnc(C)c3c(C)n(-c4ccc(C)cc4)nc23)CC1	99%	97.3%
O=C(/C=C/c1cc(Br)ccc1O)c1ccco1	102%	101%
CN(C)CCNc1ccc2nnn3c4ccc(O)cc4c(=O)c1c23	102%	98%
COC(=O)c1ccc(CNC(=O)Cn2cnc3c(NCc4ccccc4)ncnc32)cc1	97.3%	74.3%
Cc1ccc(NCCN(C)C)c2c(=O)c3cc(O)ccc3sc12	97.5%	102%
O=S(=O)(c1cccc(F)c1)N1CCN(c2nc(-c3cccnc3)nc3ccccc23)CC1	26.5%	46.2%
COCc1ccc(CN2CCC(C(=O)Nc3cccc(-c4cccc(Cl)c4)c3)CC2)o1	97.5%	99%
CCN(C(=O)CSc1nc2n[nH]c(C)c2c(=N)n1-c1ccc(Cl)c(C)c1)c1cccc(C)c1	70.5%	78%
CN(C)CCNC(=O)c1sc2nc(-c3ccccc3)cc(C(F)(F)F)c2c1N	102%	102%
COc1cc(OC)c(OC)cc1CCC(C)NCCC(c1ccccc1)c1ccccc1 (stereo unspecified)	100%	96.7%
COC(=O)c1ccc(OCC2c3cc(OC)c(OC)cc3CCN2C(=O)c2ccco2)cc1 (stereo unspecified)	77.9%	73.5%
CCCCCCCCNCCS(=O)(=O)NCc1ccc(OC)cc1	98.9%	95.7%
COc1ccc(-c2cc(C(=O)N(C)Cc3cccc(OC)c3OC)c3ccccc3n2)cc1OC	72.4%	74.7%
Cc1c(C#N)c(N)nc2c3c(sc12)NC(=O)CC3c1ccc(Cl)cc1 (stereo unspecified)	98.7%	100%
CCN1CCc2c(sc(NC(=O)c3ccc(S(=O)(=O)N4CCCCCC4)cc3)c2C(=O)NC)C1	94.4%	94.9%
COc1ccc(C)cc1Nc1n[n+](-c2ccccc2)c(-c2ccc(N(C)C)cc2)s1	97.2%	100%
COc1ccc(-c2sc3ccccc3c2-c2ccc(OCCN3CCCCC3)cc2)cc1	99.5%	100%
O=S(=O)(c1cccs1)N1CCN(c2ccnc3cc(Cl)ccc23)CC1	83.3%	90.7%

Compound	inhibition (PEG-3 [1])	inhibition (PEG-3 [2])
CCCCCc1ccc(OCCCC[n+]2cccc(C)c2)c(CCCCC)c1	98.6%	101%
O=C(Cn1ncc(Cl)c(Cl)c1=O)N1CCN(Cc2ccccc2)CC1	95.2%	98.8%
Cc1ccc2sc(N(CCCN(C)C)C(=O)c3ccc(S(=O)(=O)N(C)C4CCCCC4)cc3)nc2c1C	102%	102%
Cn1c(=O)c(C(=O)CCl)c(N)n(Cc2ccccc2)c1=O	102%	97.2%
CC(=O)Nc1ccc(S(=O)(=O)N(Cc2cccnc2)Cc2cc3ccccc3[nH]c2=O)cc1	11.2%	-18.5%
O=C(CCCN1C(=O)/C(=C/c2cccc(Br)c2)SC1=S)Nc1cccnc1	101%	96.5%
Cc1ccc(S(=O)(=O)CCSC(=N)N)cc1	101%	93.6%
O=C(CCN1C(=O)/C(=C/c2cccs2)SC1=S)N1CCCCC1	96.2%	94.3%
N#Cc1c(N)nc(SCc2ccncc2)c(C#N)c1-c1cccs1	94.6%	99.2%
CCOC(=O)/C(=C\c1ccccc1)C(=O)CCN1CCOCC1	102%	102%
O=C(c1ccccc1)N(C(=O)c1ccccc1)c1ncnc2c1C(c1ccccc1)c1c(ccc3ccccc13)O2 (stereo unspecified)	52.7%	28.4%
CCCCNc1nc(=S)n(-c2ccccc2)c(C)c1C(C)=O	98%	98.8%
COc1ccc(CC(N)c2csc(NC(=O)Nc3cc(OC)ccc3OC)n2)cc1 (stereo unspecified)	94.3%	98.7%
CCc1ccc(OCCNc2cc(N3CCNC(C)C3)ccc2[N+](=O)[O-])cc1 (stereo unspecified)	99.6%	101%
Cc1ccc(F)cc1-c1cc2nc(NCCCN(C)C)n(C)c(=O)c2s1	101%	99.2%
CCOc1ccc(Nc2c3ccccc3nc3ccccc23)cc1	97.9%	101%
COc1ccc(-c2cc(C(=O)N(C)Cc3ccccc3F)c3ccccc3n2)cc1OC	97.1%	94.9%
CC(=O)NC(c1ccccc1)c1cc(Cl)c2cccnc2c1O (stereo unspecified)	96.6%	99.7%
CC(=O)Nc1cccc(NC(=O)c2cc(-c3cccnc3)nc3ccc(Cl)cc23)c1	87.9%	97.3%
COc1ccc(-c2nc3c(C(=O)NCCN(C)C)cccc3c3ccccc23)cc1	102%	99.5%
